# Screening results as filed in PubChem.
# This is a sample that favours compounds with a hit; in the whole collection about 7.8% have one here.
# Lassa entry inh: Lassa virus entry inhibition; Lassa virus pseudotype entry inhibition, cell reporter; Potency, µM (highest dose often 37.9 µM), hits mostly inhibitors; 1.2% of 300,000 active; calls by dose curve; tested in HEK293 cells; also: nearly all actives have a fitted effect of over 50% in size
# Vaccinia Venus: inhibitors of vaccinia virus (Venus reporter) | AID 720580 | Potency, µM (titrated, usually from 36.5 µM), most hits filed as inhibitors | Vaccinia virus Venus reporter expression, fluorescence | 0.46% of 330,000 active; calls by dose curve; tested in A549 cells; also: nearly all actives have a fitted effect of over 30% in size
# HCV inh: HCV inhibition. Potency, µM (series often up to 41.8 µM), hits mostly inhibitors. 3.4% of 340,000 active. Huh7.5.1 HCVcc-Cre infection, luciferase reporter, 44 h; active = well fitted inhibition curve with a large enough effect; inconclusive = small, poorly fitted or top-dose-only effect, or another doubt; inactive = no such curve, though single readings can be large or run the other way
#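 Whole-lifecycle infectious HCVcc-Cre system; cells 1,000/well, compound then virus (~0.5 moi) added 4 h after plating, 44 h culture. Luciferase read 15 sec following 15 min substrate incubation, room temp.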
# MARV entry inh: inhibitors of Marburg virus binding or cell entry; Potency, µM (top dose mostly 37.8 µM), actives largely listed as inhibitors; Marburg virus pseudotyped entry inhibition, cell reporter; 1.8% of 300,000 active; AID 540276; calls by dose curve; tested in HEK293 cells
# HCMV inh: inhibitors of human cytomegalovirus; HFF cells, HCMV-luciferase reporter, 72 h; stronger effect = lower value; activity change, negative = inhibition, % at 57.5 µM; 4.5% of 410,000 active; AID 1259415; in the data active = activity change below about -60%; inconclusive = no clear call, values can overlap the other calls; inactive = above about -39%
#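 Compounds were evaluated in HFFs infected with an HCMV luciferase reporter virus (MOI 1 PFU/cell). Luciferase in lysates collected 72 h post infection served as the replication measure.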
# VACV mCherry inh: inhibitors of vaccinia virus infection (mCherry reporter signal). Vaccinia virus mCherry reporter infection, fluorescence. Potency, µM (doses to about 36.5 µM), actives largely listed as inhibitors. 0.63% of 310,000 active. AID 720579; calls by dose curve; tested in A549 cells; also: nearly all actives have a fitted effect of over 35% in size
# Numbers stand for hits; i = inactive; ? = inconclusive; nt = no result shown; [ ] = dose if it differs, or a comment.
SMILES,Lassa entry inh,Vaccinia Venus,HCV inh,MARV entry inh,HCMV inh,VACV mCherry inh
COc1cc2c3cc1Oc1c(OC)c(OC)cc4c1[C@H](Cc1ccc(cc1)Oc1cc(ccc1O)C[C@H]3N(C)CC2)N(C)CC4,nt,?,11µM,nt,i,?
Oc1ccc(/C=N/Nc2ccc(C(F)(F)F)cn2)cc1,i,i,?,?,i,i
COC(=O)c1c(C)cc(O)c(C=O)c1O,nt,i,i,nt,nt,i
COC(=O)c1cc2oc3ccccc3c2n1CC(=O)Nc1ccc(Cl)cc1F,nt,i,nt,i,i,?
Cc1cc2n(n1)CCCN2C(=O)Nc1ccc(Cl)cc1,i,i,nt,nt,i,i
O=C1OCC(CO)(CO)N=C1NNc1ccccc1Cl,i,i,i,i,-66.1,i
CCOc1cc(/C=C/c2cc(C(F)(F)F)[nH]c(=O)n2)ccc1O,?,i,i,?,-98,?
O=S(=O)(c1ccccc1)c1c2c(cc3ccc(Cl)cc13)CCC2,nt,nt,nt,nt,i,nt
Cc1sc2ncnc(Sc3nnnn3-c3ccc(Cl)cc3)c2c1C,21µM,nt,i,?,i,nt
CC(=O)Oc1ccc(C2=Cc3ccc(OC(C)=O)cc3OC2C)cc1 (configuration not stated),6.3µM,i,?,?,?,10µM
O=C(NN=C1C[C@@H](O)[C@H](O)[C@H]2[C@@H]3C(=O)N(C[C@@H]4CCCO4)C(=O)[C@@H]3CC[C@@H]12)OCc1ccccc1,?,nt,nt,i,nt,nt
CC1CC(C)CN(C(C)C(=O)Nc2cc(S(=O)(=O)N3CCCCC3)ccc2Cl)C1 (configuration not stated),?,i,i,i,i,i
COc1ccc(C2=C3C(=O)OCC3Cc3ncn(Cc4ccccc4)c32)cc1 (configuration not stated),nt,i,i,nt,-76,i
NC(=O)c1c(NC(=O)C2CCCO2)sc2c1CCC2 (configuration not stated),i,nt,?,i,i,nt
COc1ccc(-n2c(CNC(=O)c3ccc(OC)cc3OC)nnc2SC)cc1,nt,i,nt,nt,nt,i
CCN1CCN(C(=O)c2ccc3c(c2)c(C)c(C)n3Cc2ccccc2)CC1,i,i,i,i,i,i
CCOC(=O)c1cc(CC)sc1/N=C/c1c(O)ccc2ccccc12,?,i,i,i,-70,i
CC1Cn2c(C(=O)NCc3cccc(Br)c3)cc3cccc(c32)S1 (configuration not stated),i,i,nt,nt,i,i
Cc1sc2nc(SCc3ccccc3)n(Cc3ccco3)c(=O)c2c1C,?,i,i,?,i,i
COc1ccc(OC)c(/C=C2\C=Cc3ccccc32)c1,nt,i,nt,nt,nt,i
COCCNc1cc(C)nc2c(-c3ccccc3OC)c(C)nn12,i,i,?,i,?,i
COc1ccc(-c2nc3cc(NC(=O)Cc4ccc(Cl)cc4)ccc3o2)cc1OC,?,?,nt,nt,-94,?
CC(C)(C)OC(=O)/C=C/[C@H]1Cc2ccccc2N1,nt,nt,nt,nt,i,nt
Fc1ccccc1Oc1nc(-c2ccncc2)nc2ccccc12,nt,nt,0.562µM,nt,i,nt
COc1ccc(CCn2c(SCC(=O)Nc3cc(C)on3)nc3ccccc3c2=O)cc1OC,i,i,i,i,i,i
SMILES,Lassa entry inh,Vaccinia Venus,HCV inh,MARV entry inh,HCMV inh,VACV mCherry inh
COc1ccc(NC(=O)CN(Cc2ccccc2)Cc2ccccc2)cc1S(N)(=O)=O,i,i,i,i,-62,i
CC(=O)Nc1ccc(C2Sc3ccccc3NC3=C2C(=O)c2ccccc23)cc1 (configuration not stated),i,i,nt,?,i,i
CCc1nc2nc(C)cc(Nc3cccc(C(F)(F)F)c3)n2n1,i,10µM,?,i,i,nt
Cc1c(C(=O)NNC(=O)c2ccccc2O)oc2ccc(Br)cc12,?,i,i,i,i,i
COc1ccc(-n2c(=O)c3sc4ccccc4c3n(CC(=O)NCc3ccccc3)c2=O)cc1,i,i,nt,i,-105,i
O=C(COc1ccccc1)N/N=C/c1ccc([N+](=O)[O-])o1,nt,nt,i,nt,-71,nt
Cc1ccc(S(=O)(=O)Nc2cc(=O)[nH]c(SCc3ccccc3Cl)n2)cc1,?,?,?,?,-66,i
Cc1ccc(CN(Cc2ccco2)C(=O)COc2ccc(Cl)cc2)o1,i,i,nt,i,i,i
CN(CC(=O)NC1CCCc2ccccc21)S(=O)(=O)c1ccc2c(c1)c(=O)n(C)c(=O)n2C (configuration not stated),nt,i,i,nt,i,i
COc1ccccc1NS(=O)(=O)c1cc(NC(=O)c2cccs2)ccc1N1CCCCC1,?,i,i,5.8µM,i,i
Cc1cccc(OCC(=O)NNC(=O)c2cccs2)c1,i,i,i,i,i,i
COC(=O)c1c(NC(=O)C2CCCO2)sc2c1CCC2 (configuration not stated),i,?,5.6µM,i,i,nt
CCOc1ccc(NC(=O)Cn2cc(C(=O)c3ccccc3)c(=O)c3cc4c(cc32)OCO4)cc1,i,i,nt,i,i,i
COc1ccc(CCNC(=O)c2ccc(Cl)c(S(=O)(=O)N3CCCCCC3)c2)cc1,nt,nt,2.8µM,nt,-86,nt
Cc1cccc(OCC(=O)Nc2ccncc2)c1C,?,i,?,?,-84,i
COc1ccccc1N(C)S(=O)(=O)c1ccc(C(=O)Nc2cccc(S(=O)(=O)N3CCOCC3)c2)cc1,nt,nt,10µM,nt,?,nt
Cc1ccc(CNC(=O)c2ccc(NC3=NC4CS(=O)(=O)CC4S3)cc2)cc1 (configuration not stated),nt,i,i,nt,-67.6,i
COc1cc(CN(C2CCCCC2C)S(=O)(=O)c2ccc(S(=O)(=O)NC3CC3)cc2)cc(OC)c1OC (configuration not stated),?,i,i,10µM,i,?
CC(C)(C)S(=O)N1Cc2cc(C(=O)NCC(F)(F)F)nc(-c3cccc(-c4cccc(F)c4)c3)c2[C@@H]1CCO (some centres not stated),nt,?,nt,nt,-77,?
Cc1oc(-c2ccccc2Cl)nc1Cn1c(SCc2cccc(F)c2)nc2cccnc21,?,i,nt,nt,i,i
COc1ccc(C2c3ccc4ccccc4c3Oc3ncn(CCN4CCOCC4)c(=N)c32)cc1 (configuration not stated),i,nt,?,?,?,nt
COc1ccc(CN(C)c2ccc(S(=O)(=O)N3CCN(C)CC3)cc2[N+](=O)[O-])cc1OC,?,i,0.56µM,?,-86,i
Cc1onc(-c2c(Cl)cccc2Cl)c1C(=O)NC1CCCCC1,?,i,13µM,?,i,i
Cc1ccccc1-c1nnc(SCC(=O)NC2CCCCC2)o1,i,i,i,i,i,nt
CC(C)CCNC(=O)c1ccc(Cn2c(SCC(N)=O)nc3ccccc3c2=O)cc1,i,i,nt,nt,i,i
CCC(O)c1nc2ccccc2n1CCOc1cc(C)cc(C)c1 (configuration not stated),?,i,nt,?,i,i
Cc1cc(Cl)ccc1NC(=S)Nc1ccccn1,i,nt,i,i,i,nt
